# Laboratory results published in the supplement of paper PMC3334620.
# Over roughly 33,000 sequences, “E-score (-0.5 to 0.5)” has its median near -0.016; the highest 2% begin near 0.3. This excerpt belongs to a sample that is enriched for the highest values.
# Target: T1, Yer184c (UniProt P39961)
# T1 sequence: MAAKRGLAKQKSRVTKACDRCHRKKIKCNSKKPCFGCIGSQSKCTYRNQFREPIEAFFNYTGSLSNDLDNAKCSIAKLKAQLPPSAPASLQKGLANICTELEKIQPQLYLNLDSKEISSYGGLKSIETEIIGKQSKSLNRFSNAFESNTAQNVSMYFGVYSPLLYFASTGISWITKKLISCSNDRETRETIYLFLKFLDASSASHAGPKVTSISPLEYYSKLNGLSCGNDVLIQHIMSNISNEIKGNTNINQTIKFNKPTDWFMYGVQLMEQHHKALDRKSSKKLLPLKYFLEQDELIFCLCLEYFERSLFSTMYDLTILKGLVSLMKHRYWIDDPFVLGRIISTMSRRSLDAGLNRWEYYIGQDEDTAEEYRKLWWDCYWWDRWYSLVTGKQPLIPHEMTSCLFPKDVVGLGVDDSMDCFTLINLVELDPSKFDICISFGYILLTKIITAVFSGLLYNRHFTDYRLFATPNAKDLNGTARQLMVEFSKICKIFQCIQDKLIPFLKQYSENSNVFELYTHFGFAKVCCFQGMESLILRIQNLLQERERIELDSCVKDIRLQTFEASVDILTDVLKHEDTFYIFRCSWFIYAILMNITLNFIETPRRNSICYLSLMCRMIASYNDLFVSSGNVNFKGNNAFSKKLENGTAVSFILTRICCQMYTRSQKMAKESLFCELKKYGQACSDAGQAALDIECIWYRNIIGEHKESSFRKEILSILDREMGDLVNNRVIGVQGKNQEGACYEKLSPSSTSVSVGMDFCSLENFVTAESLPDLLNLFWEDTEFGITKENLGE
# Experiment: PBM E-score (8-mer binding enrichment) (E-score (-0.5 to 0.5)); higher = stronger / more preferred TF binding
# Conditions: protein concentration: 100 nM; construct: GST-full length
# How it was run: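 Universal all-10-mer Agilent arrays, double-stranded by primer extension on fresh or once-stripped slides, were probed with about 100-200 nM GST-tagged yeast transcription factors made by PURExpress. Fluorescent anti-GST detected bound protein, and masliner normalised the scans. E-scores from the Universal PBM Analysis Suite were given to each ungapped eight-base word pooled with its reverse complement.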
row,Sequence,PBM E-score
1,GAGGCTGA,-0.172
2,CGGTGCGA,0.00174
3,CATGCAAC,-0.00764
4,ATGTATGC,0.0572
5,CATCTCCG,0.37
6,GGCAGGTA,-0.0757
7,AAGGCGTG,-0.149
8,CCACGGAA,0.338
9,ACCGTAAA,0.0422
10,ACTCTCGC,-0.169
11,AATGGCCC,-0.247
12,GCAGGAAC,-0.0354
13,AGAGGTGA,-0.148
14,CTAAACGC,0.0164
15,AATTCGGC,0.24
16,AGGCTTAC,-0.0812
17,ACCGGCGC,0.226
18,CTGGCTCA,-0.00502
19,AAATTGCC,0.168
20,ATTTCCGG,0.445
21,CGGGGAAG,0.0845
22,ACGGCATC,0.0862
23,CAAATCGC,-0.0704
24,TCGGACGA,0.278
25,CCACTAAA,-0.0267

row,Sequence,PBM E-score
1,GACCAAAA,0.309
2,CCGCGGAC,0.295
3,CCAACGGA,0.101
4,GCCGGACC,0.214
5,ATCTCTAG,-0.118
6,TAAGCCGA,0.369
7,ACCCTAAC,-0.0425
8,GCATTGCC,-0.0318
9,ACAAGGTC,-0.234
10,AGTATAAC,-0.0238
11,CTTCGGGA,0.171
12,AGGGAACA,0.00359
13,GCCGAGCA,0.186
14,GCGGAGTA,0.0105
15,ATTGCAAC,0.0297
16,GATTGGCC,-0.0975
17,CGGATAAA,0.417
18,CTGGTGTA,-0.234
19,CGGGAAGA,0.315
20,CAGCGTAC,-0.147
21,CGATACCG,-0.0503
22,CACGGCAG,0.0946
23,AAAATTAT,0.316
24,CTAATATA,0.118
25,TGGCTTAA,0.175

row,Sequence,PBM E-score
1,CCCCAATA,-0.244
2,GAAGCCGA,0.287
3,CACGCCGA,0.153
4,CCGAATCC,0.322
5,GGTCCGGA,0.376
6,CCGCGCGC,0.154
7,TAAGGTGA,-0.0772
8,AACGGACA,0.202
9,AGCAGCAT,-0.206
10,AGAACAGA,0.0872
11,GGTCCGCA,0.151
12,AGAGTGGC,-0.217
13,CCGCGGGA,0.324
14,CGGAAAAA,0.394
15,CCATAGAC,-0.204
16,AACGGACC,0.185
17,CGATGCAA,-0.00579
18,ACGGATTA,0.183
19,ATCTTCGA,-0.0159
20,AATCGGCA,0.289
21,CTCACAAG,-0.177
22,GTTTCCGA,0.286
23,ATTCCGTG,0.313
24,CAATCCTC,-0.113
25,TAACCGGA,0.279

row,Sequence,PBM E-score
1,TATATTAA,0.274
2,TCCGAAAA,0.264
3,GTACTACA,0.0564
4,AAATATAA,0.327
5,ACGAAGAA,0.258
6,CGGCACCC,0.048
7,GATCTGAC,-0.0541
8,AATTCGGG,0.103
9,AACCGACT,0.0723
10,GAGCCGCA,0.0573
11,AGAGCTTA,0.0135
12,AATACCGC,0.0781
13,CGGAACTA,0.414
14,ATTGTCCG,0.345
15,CCCTAGAC,-0.189
16,TCCGGGAA,0.37
17,CGCCGGTA,0.216
18,TCCCGGCA,0.256
19,AGCGGAAC,0.194
20,CCTCGGAC,0.17
21,ACGAATTC,0.113
22,ACGAACAA,0.275
23,CCGGACAA,0.29
24,CAACGTGC,-0.133
25,AGAGCCGG,0.314

row,Sequence,PBM E-score
1,CATCAATC,-0.0552
2,GTCCGGCA,0.285
3,ATATCCGA,0.343
4,GACCGGCA,0.173
5,ATCCCATG,-0.297
6,AACCGGTT,0.359
7,ATTTTATG,0.217
8,AGGAACGA,-0.141
9,AGCCAGTC,-0.153
10,CAACCGGG,0.14
11,CCCTTGAA,-0.0291
12,GATAGCGC,-0.051
13,ACCGGCCC,0.13
14,CCGGGTAA,0.348
15,CCGAACAG,0.216
16,CTTTCGGA,0.286
17,CGAGCTCA,0.144
18,ATATTATG,0.261
19,CGTCCGTA,0.0308
20,GCCGGCGA,0.311
21,CCAGCCGA,0.205
22,CGGAGTGA,0.153
23,AAACTCCG,0.319
24,ATGTCCGC,-0.0241
25,GGAACCGA,0.248

row,Sequence,PBM E-score
1,CGCCCAAA,0.0692
2,AGTAATAT,0.338
3,AATGCCGG,0.35
4,TACGGAAA,0.362
5,TAATCTGA,-0.00734
6,CTCCGGTA,0.218
7,CAATATAA,0.243
8,AGTATCCA,-0.00531
9,ATAACAAT,0.115
10,CGTATAAA,0.311
11,AGGAAACA,0.165
12,CACGGAAG,0.149
13,CCGACTAG,-0.036
14,CGAACACC,0.0223
15,CCAAGGTC,-0.16
16,AACCGGTA,0.0801
17,CTTGTCTC,0.0611
18,GCTCAAGC,-0.0698
19,CCGAATCA,0.233
20,CCCGGCCG,0.371
21,TATATCGA,0.161
22,CGGACCAC,0.244
23,ATATGGAT,-0.0237
24,AGAAATAA,0.19
25,GCGGATCC,0.161

row,Sequence,PBM E-score
1,ACCGCGGA,0.314
2,GAACGCGC,0.163
3,AAGCCCAA,-0.106
4,TCCACGGA,0.304
5,ATTCGGAA,0.353
6,TGGCGAAA,0.0101
7,GCCGAGCC,0.34
8,CATCTCCC,-0.0754
9,GGAAAAAC,0.124
10,CGTTCCGA,0.236
11,CTTCCGTC,0.209
12,TACTCCGA,0.262
13,ACAAGCGA,-0.015
14,ATCGCCGA,0.365
15,GTAGTGGA,0.177
16,ACTCGGAT,0.268
17,AATAACCA,0.0129
18,TCCGTAGA,0.204
19,CAGTAGAA,-0.069
20,ATATATAT,0.336
21,GTAACTCA,-0.0122
22,GACTTTCA,-0.0149
